Here are results for 16 molecules from PubChem BioAssay (NCI).

What all share (test): NCI-60 one-dose screen, 48 h (100 = growth as untreated, 0 = no growth, -100 = all killed)
Common to all, as to details: 10 µM unless noted

Test [1] concerns T-47D breast.
The test system of test [2] is BT-549 breast.
The subject of test [3] is MDA-MB-435 melanoma.
The subject of test [4] is SW-620 colon.
Test [5] deals with MCF7 breast.
Test [6] relates to HCT-116 colon.
In test [7] the test system is HCC-2998 colon.
In test [8] the test system is KM12 colon.

This is part of a sample that, as a whole, favours compounds with a hit. Of some 83,000 tested, about 20% had one in any assay.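 Cells were grown in 96-well plates and exposed to the test compound at a single concentration for 48 hours; results are reported as percent growth, with values below 10 considered active.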 Values without a mark were called inactive. Calls of active or inactive are those of the source.

Consider `CC(=O)N1N=C(c2ccc3c(c2)OCO3)CC1c1c(C)nn(-c2ccccc2)c1N(C)Cc1ccccc1` (stereo not drawn), for which the growth in test [1] is 58.6%; in test [2] it was 85.2%; in test [3], 90.7%; in test [4] it was 85.9%; in test [5], 66.1%; in test [6] it was 57.3%. The results for the growth in test [7] and in test [8] were 97.2% and 83.6%, respectively.

For the molecule `COc1cccc(N2CCN(c3cccc(C)n3)CC2)c1`, the growth in test [1] is 115%; in test [2], 105%; in test [3], 95.1%; in test [4], 110%; in test [5], 95.4%; in test [6], 91%. Also, the growth in test [7] was 107%; in test [8], 110%.

Take `CC(=O)c1nn(-c2ccccc2)c(=Nc2ccccc2)cc1C`: the growth in test [1] was 88.2%; in test [2] it was 99%; in test [3], 112%; in test [4], 104%; in test [5], 93.4%; in test [6] it was 98.2%. In addition, the figures for the growth in test [7] and in test [8] were 100% and 99%, respectively.

In the case of `CC[C@@H](C)/C=C(C)/C=C/C(=O)c1c(O)c(-c2ccc(O)cc2)cn(OC2CC(=O)CCC(C)OC(=O)CC2O)c1=O` (stereo partly drawn), the growth is 25.8% in test [1]; 14.6% in test [2]; 12.4% in test [3]; 22.9% in test [4]; 21.7% in test [5]; 18.5% in test [6]. The growth is 8.22% (active) in test [7] and 19.8% in test [8].

In the case of `O=C1Nc2ccc(Cl)cc2/C1=C/c1cccs1`, the growth in test [1] was 16.9%; in test [2], 95.4%; in test [3], 105%; in test [4], 103%; in test [5], 44.6%; in test [6], 99.2%. Moreover, the growth in test [7] is 77.6%; in test [8] it was 86.8%.

For `Cc1ccc(-c2csc(N)n2)cc1`, the growth is 92.9% in test [1]; 93% in test [2]; 106% in test [3]; 105% in test [4]; 106% in test [5]; 99.9% in test [6]. The growth in test [7] is 98.7%; in test [8] it was 106%.

In the case of `CCOC(=O)C(C(=O)OCC)C1CCCCC1`, the growth was 100% in test [1]; 104% in test [2]; 101% in test [3]; 104% in test [4]; 98.6% in test [5]; 104% in test [6]. In addition, the results for the growth in test [7] and in test [8] were 111% and 105%, respectively.

As for `COc1ccc(/C=C2/SC(=Nc3c(C)nn(-c4ccccc4)c3N)NC2=O)cc1`, the growth in test [1] is 60.9%; in test [2] it was 26.8%; in test [3], -38.9% (active); in test [4], 18.5%; in test [5] it was 8.99% (active); in test [6], 16.8%. For the same molecule, the growth is 53.5% in test [7] and 28.6% in test [8].

As to `CN1CCN(c2nc3scc(-c4ccccc4)c3c(=O)[nH]2)CC1`, the growth was 104% in test [1]; 104% in test [2]; 99.7% in test [3]; 95.4% in test [4]; 92.5% in test [5]; 91.9% in test [6]. The values for the growth in test [7] and in test [8] were 99.5% and 94.1%, respectively.

For `FCc1ncc(-c2ccc(C(F)(F)F)cc2)c(NC2CCCCCC2)n1`, the growth in test [1] is -10.9% [100 µM] (active); in test [2], -50.1% [100 µM] (active); in test [3], -6.34% [100 µM] (active); in test [4] it was 4.08% [100 µM] (active); in test [5], 1.01% [100 µM] (active); in test [6], -2.53% [100 µM] (active). Besides, the growth is 13.4% [100 µM] in test [7] and -59.8% [100 µM] (active) in test [8].

For `COC(=O)CC1=C(c2ccc([N+](=O)[O-])cc2)CCC1=O`, the growth in test [1] was 101%; in test [2], 110%; in test [3], 105%; in test [4], 101%; in test [5] it was 104%; in test [6], 112%. For the same molecule, the growth was 109% in test [7] and 107% in test [8].

For the molecule `CCCCCCCC[Si](OCC)(OCC)OCC`, the growth in test [1] is 96.2%; in test [2] it was 99.1%; in test [3], 109%; in test [4], 105%; in test [5] it was 98.3%; in test [6] it was 101%. Besides, the growth in test [7] was 105%; in test [8], 103%.

For `COc1cc(/C=N/NC(=O)c2ccc(C(F)(F)F)nc2Nc2cc(Cl)ccc2C)cc(OC)c1OC`, the growth in test [1] was 84.7%; in test [2] it was 99.6%; in test [3], 97.7%; in test [4] it was 97%; in test [5], 104%; in test [6] it was 99%. In addition, the growth was 104% in test [7] and 108% in test [8].

Turning to `COc1ccc(/C=C2\CCc3ccccc3C2=O)cc1`, the growth in test [1] is 92.5%; in test [2], 97.9%; in test [3], 9.53% (active); in test [4] it was 66.9%; in test [5], 85.7%; in test [6], 94.3%. The growth was 80.4% in test [7] and 44.6% in test [8].

`OCc1n(Cc2ccc3ccccc3c2)cc[n+]1Cc1ccc2ccccc2c1`: the growth was 31.3% in test [1]; 31.2% in test [2]; 5.53% (active) in test [3]; 67.7% in test [4]; 61.8% in test [5]; 35.6% in test [6]. The growth in test [7] was 39.8%; in test [8], 39.3%.

Consider `Clc1ccc(C2=NN(c3ccc(Cl)cc3)C(c3cccc(Nc4ccnc5cc(Cl)ccc45)c3)C2)cc1` (stereo not drawn), for which the growth in test [1] is 79.8%; in test [2] it was 68.4%; in test [3], 99.2%; in test [4], 90%; in test [5], 81.9%; in test [6], 55%. For the same molecule, the results for the growth in test [7] and in test [8] were 94% and 85.2%, respectively.
